Sampled rows, rich in hits. Any-hit rate of the full collection: about 1.2%.
FPRL1 ligand = binds the human formylpeptide receptor-like-1 FPRL1. FPRL1-expressing cells, fluorescent ligand binding inhibition, flow cytometry. inhibition, % (concentration not given with the values). 0.3% of 24,000 active;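 also: 0% = buffer alone and 100% = receptor blocker peptide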
FPR ligand = human FPR ligand, with FPRL1 counter-screen | P21462 | FPR-expressing cells, fluorescent ligand binding, flow cytometry | inhibition, % (no concentration beside the values) | 0.74% of 24,000 active | AID 440;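 also: 0% = buffer wells and 100% = receptor blocker peptide wells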
Target sequence (P21462 whole entry, looked up): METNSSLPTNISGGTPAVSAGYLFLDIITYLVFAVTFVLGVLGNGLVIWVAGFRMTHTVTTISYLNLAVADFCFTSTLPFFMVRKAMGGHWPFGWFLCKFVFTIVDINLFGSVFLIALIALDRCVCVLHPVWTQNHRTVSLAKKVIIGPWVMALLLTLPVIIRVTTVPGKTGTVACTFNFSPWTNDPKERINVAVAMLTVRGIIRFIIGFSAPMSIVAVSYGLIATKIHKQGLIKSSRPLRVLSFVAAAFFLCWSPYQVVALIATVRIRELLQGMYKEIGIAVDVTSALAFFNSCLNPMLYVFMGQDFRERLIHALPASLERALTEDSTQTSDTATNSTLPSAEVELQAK
QS inhibitor = S. aureus quorum sensing inhibition; inhibition, % at 2 µM; AID 527; S. aureus RN6390 RNAIII-GFP reporter, AIP-induced, flow cytometry 3 h; 0.3% of 24,000 active;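 active = share of bacteria positive for the green fluorescent reporter and its mean brightness both inhibited by 50% or more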;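 also: 0% = AIP-stimulated control and 100% = unstimulated bacteria without AIP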
The depositor's hits bear a star; ? = inconclusive; / = no result shown. Rule as the data show it, unless noted: active = inhibition above about 30%; inconclusive = no clear call, values can overlap the other calls; inactive = below that.

SMILES | FPRL1 ligand | FPR ligand | QS inhibitor
CCOC(=O)c1c(NC(=O)c2cc(C3CC3)on2)sc(C(C)=O)c1C | -1 | -2 | 4
COC(=O)CC1Oc2ccc(C)cc2NC1=O (configuration not stated) | 5 | -5 | -7
N#Cc1c(N)n(CCNC(=O)c2cccs2)c2nc3ccccc3nc12 | -22 | -25 | -2
C=CCn1c(NC(=O)c2ccccc2Cl)c(C#N)c2nc3ccccc3nc21 | -7 | 4 | /
COc1ccc(/C(O)=C2\C(=O)C(=O)N(CCN(C)C)C2c2cccc(OC)c2OC)cc1 (configuration not stated) | -13 | -17 | /
COCCCN1C(=O)C(O)=C(C(=O)c2ccco2)C1c1ccccc1 (configuration not stated) | 1 | 43* | /
COc1ccc(C(=O)N2CCN(S(=O)(=O)c3cc(Cl)ccc3OC)CC2)cc1 | 6 | -3 | 0
Cc1ccc(C2C(C(=O)c3sc(C)nc3C)=C(O)C(=O)N2CCN2CCOCC2)o1 (configuration not stated) | 26 | 35* | /
CC1(C)CC2CC(C)(CN2C(=O)c2cc(-c3ccccc3O)on2)C1 (configuration not stated) | -6 | -8 | -8
CC1=C(C)C(=O)NC(Nc2nc(C)c3cc(C)cc(C)c3n2)N1 (configuration not stated) | -2 | -2 | 1
Cc1cnn(Cc2ccccc2)c1N | -2 | -5 | 1
O=C1C(=O)N(CCCN2CCOCC2)C(c2cccs2)/C1=C(/O)c1ccc2c(c1)OCO2 (configuration not stated) | 2 | 3 | /
Cn1c(C(=O)N2CCN(c3ccc(Cl)cc3)CC2)cc2c(=O)n(C)c3ccccc3c21 | -6 | -3 | -3
Cc1cc(Nc2ccc(C)c(Br)c2)n2nc(C)nc2n1 | 0 | -1 | 0
O=C(O)CC1Oc2ccc(Cl)cc2NC1=O (configuration not stated) | 37* | -38 | 4
Cn1c2ccccc2c2cnn(CC(=O)N3CCN(c4ncccn4)CC3)c(=O)c21 | -1 | -3 | -4
Cn1cccc1Cc1nnc(SCC(=O)Nc2ccccc2)n1-c1ccc(F)cc1 | -5 | 2 | 61*
C=CCn1c(NC(=O)c2ccccc2)c(C#N)c2nc3ccccc3nc21 | 32* | ? | /
CCN=C1SC(C(=O)Nc2ccccc2)CC(=O)N1CC (configuration not stated) | / | / | 1
CC1CCN(S(=O)(=O)c2ccc3c(c2)oc(=O)n3CC(=O)NCc2ccc3c(c2)OCO3)CC1 | -4 | 39* | 67*
CCN1C(=O)/C(=C2\SC(=S)N(CCCOC)C2=O)c2ccccc21 | 33* | 23 | /
COc1ccc2cnn(-c3ccccc3C)c(=O)c2c1OC | -6 | -10 | 4
CN(CCNC(=O)c1ccc(N2CCCC2=O)cc1)CCc1ccccc1 | -4 | -3 | -1
COc1ccc(OC)c(C2C(C(=O)c3ccco3)=C(O)C(=O)N2CCCN2CCOCC2)c1 (configuration not stated) | 1 | 50* | /
O=C(C1=C(O)C(=O)N(CCc2ccccc2)C1c1cccnc1)c1ccco1 (configuration not stated) | -3 | 30 | /
SMILES | FPRL1 ligand | FPR ligand | QS inhibitor
CC(NC(=O)Cc1cccs1)C(c1cccs1)N1CCN(c2ccccc2)CC1 (configuration not stated) | -2 | 1 | 0
COC(=O)c1ccc2c(=O)n(Cc3ccc4c(c3)OCO4)c(SCC(=O)N3CCCC3)nc2c1 | 1 | 2 | 7
Cc1ccc(Cn2nnc3c(=O)n(Cc4cc(C)ccc4C)cnc32)cc1 | 8 | -5 | 1
COc1cc2c(cc1OC)C(c1cc(OC)c(OC)c(OC)c1)NCC2 (configuration not stated) | 6 | 2 | 1
CCOC(=O)c1cc(NC(=O)C2C3CCC(O3)C2C(=O)O)cc(C(=O)OCC)c1 (configuration not stated) | 15 | 2 | /
CC(=O)c1ccc(N2CCN(C(=O)c3cc4c(-c5ccccc5F)nn(C)c4s3)CC2)cc1 | -11 | -10 | -1
COc1ccc(CC(=O)Nc2c3c(nn2-c2cccc(C)c2C)CS(=O)C3)cc1OC (configuration not stated) | -20 | 4 | -2
CCCOc1ccc(OC(=O)c2ccc(Br)o2)cc1 | 1 | -10 | 4
CCC(NC(=O)Nc1cc(OC)c(OC)c(OC)c1)(C(F)(F)F)C(F)(F)F | 55* | 45* | 0
CCOC(=O)c1ccc(NC(=O)N2CCN(Cc3cccc(F)c3)CC2)cc1 | -3 | -16 | -1
COc1ccc(S(=O)(=O)NC(C)C(=O)Nc2cccc(C(C)=O)c2)cc1 (configuration not stated) | 47* | 11 | 0
COc1cc(OC)cc(-c2nnc(Nc3nc4c(F)cccc4s3)o2)c1 | 1 | 3 | 0
COCCCN1C(=O)C(=O)/C(=C(/O)c2ccccc2)C1c1ccc2c(c1)OCO2 (configuration not stated) | 0 | 54* | /
Cc1nnc(SCc2cnc(-c3ccccc3)o2)[nH]c1=O | 52* | 63* | 0
Cc1ccc(C2C(C(=O)c3ccco3)=C(O)C(=O)N2c2nnc(C)s2)cc1 (configuration not stated) | 1 | -3 | /
Cc1cc(NC(=O)C2CCCC2)nc2c1c(=O)oc1ccccc12 | -13 | -2 | 54*
CCOc1cc(C2C(C(=O)c3ccco3)=C(O)C(=O)N2CCc2ccccc2)ccc1O (configuration not stated) | -4 | 86* | /
COc1cc2c(cc1OC)CN(C(=O)CSc1nnc3scc(-c4ccccc4)n13)CC2 | -2 | 1 | 0
N#CC1=C(N)Oc2n[nH]c(-c3cccs3)c2C1c1cccs1 (configuration not stated) | 12 | 11 | -2
COc1ccc2nc(S(=O)Cc3ncc(C)c(OC)c3C)[nH]c2c1 (configuration not stated) | 4 | -2 | 1
COC(=O)C(C)NS(=O)(=O)c1ccc(NC(C)=O)cc1 (configuration not stated) | 7 | -15 | -1
O=C1C(CCS(=O)c2ccccc2)C(=O)N(c2ccccc2)N1c1ccccc1 (configuration not stated) | -7 | 34* | 2
CCc1ccc(C2CC(c3ccc(C)cc3)n3nc(N)nc3N2)cc1 (configuration not stated) | 5 | -1 | 2
COc1ccc(C2C(C(=O)c3sc(C)nc3C)=C(O)C(=O)N2CCN(C)C)cc1 (configuration not stated) | -2 | 4 | 0
COc1ccc(-c2nnc(Nc3nc4c(OC)cccc4s3)o2)cc1 | 3 | 52* | -3
COc1ccc(-n2c(Cc3cccn3C)nnc2SCC(=O)Nc2ccccc2)cc1 | 2 | 4 | -4
CCOC(=O)Cc1cc(=O)n2[nH]c(C)c(-c3ccccc3)c2n1 | 26 | 51* | /
COc1ccc(-c2cc(C(F)(F)F)nc(NC3CCCC3)n2)cc1OC | 32* | 7 | 3

High-throughput results from PubChem.
